Compound activity (PubChem BioAssay)
DT40 TDP1 no CPT: qHTS for Inhibitors of human tyrosyl-DNA phosphodiesterase 1 (TDP1): qHTS in cells in absence of CPT | DT40 Tdp1-/- hTDP1 cells, no CPT, ATP luminescence, 48 h | Potency, µM (series often up to 46.2 µM), for inactives: at the top dose activity change, negative = growth inhibition, usual class: inhibitors | hit rate 15% among 420,000 | AID 686978, 2013; note: potency is the fitted concentration of half-maximal effect; nearly all actives have a fitted effect of over 55% in size
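Compound effects on proliferation are scored in DT40 Tdp1-/-;hTDP1 cells in the absence of CPT. ATP levels (CellTiter-Glo luminescence) are recorded after a ≥48 hr, 37 °C incubation.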
IL1B secr inh: inflammasome signaling inhibition, IL-1 beta readout; THP-1 LPS/ATP IL-1B secretion, AlphaLISA, 16 h; stronger effect = lower value; activity change, % at 57.5 µM; hit rate 4.7% among 360,000; in the data active = activity change below about -50%; inconclusive = mostly about -30% to -49%
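Secreted IL-1B measured by AlphaLISA bead assay after 16 h compound exposure of THP-1 cells; compounds (final up to 57.5 uM) added 1 h before LPS (250 ng/mL) and ATP (1.25 mM) stimulation; lower signal means less secretion.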
HT1080-NT tox: kills 2HG-producing HT-1080-NT fibrosarcoma cells; Potency, µM (highest dose often 46.1 µM), inactives show at the top dose activity, negative = less viability, most hits filed as cytotoxic; hit rate 1.6% among 360,000; HT-1080-NT fibrosarcoma viability, CellTiter-Glo ATP luminescence, 48 h;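 note: NT is the 2HG producing partner of a matched IDH1 knockdown line; potency is the fitted concentration of half-maximal effect; 0% = DMSO-treated cells and -100% = media-only wells without cells; nearly all actives have a fitted effect of over 55% in size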
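Toxicity toward the 2HG-producing NT line was scored as %Activity, normalised to DMSO and no-cell wells, from CellTiter-Glo luminescence after 48 hours' treatment.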
DT40 TDP1 CPT: growth inhibition of DT40 Tdp1-/-;hTDP1 cells with camptothecin (screen for TDP1 inhibitors); chicken DT40 Tdp1-/-;hTDP1 cells + 20 nM CPT, ATP luminescence, 48 h; Potency, µM (titrated, usually from 46.2 µM), without a hit: at the top dose activity change, negative = growth inhibition, hits mostly inhibitors; hit rate 12% among 420,000; AID 686979; note: potency is the fitted concentration of half-maximal effect; nearly all actives have a fitted effect of over 55% in size
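Cell growth measured by CellTiter-Glo luminescence after a minimum 48 h, 37 C compound exposure with 20 nM CPT in Tdp1-knockout DT40 cells stably expressing hTDP1, seeded 400/well; qHTS titration format.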
HT1080 IDH1KD tx: toxicity to HT-1080 IDH1 knockdown cells (counter line); HT-1080 IDH1 knockdown viability, ATP luminescence, 48 h; Potency, µM (series often up to 46.1 µM), for the others: at the highest dose activity, negative = toxicity, hits mostly cytotoxic; hit rate 2% among 360,000;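 note: potency is the fitted concentration of half-maximal effect; 0% = DMSO wells and -100% = cell-free medium wells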
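Assay cells: HT-1080 with IDH1 knockdown, 750 per well, RPMI/5% FBS. Exposure: 48 h at 37 °C following 2 h pre-incubation. Read: CellTiter-Glo luminescence; fitted concentration-response, curve class assigned.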
Numbers without * were called inactive; ? = inconclusive; · = no result given. A selection: hits, their analogues and other compounds. The true share with any hit is near 19%. Unless noted, calls come from the whole dose curve; as a rule, active = well fitted curve in the direction sought with a large enough effect; inconclusive = small, poorly fitted or top-dose-only effect, or another doubt; inactive = no such curve, though single readings can be large; an effect the other way counts as inactive or inconclusive. Unless noted, % is set by controls: 0 for no effect and ±100 for the full control effect.

SMILES	DT40 TDP1 no CPT	IL1B secr inh	HT1080-NT tox	DT40 TDP1 CPT	HT1080 IDH1KD tx
Nc1ccc(-c2ncc(-c3ccccc3)o2)cc1	?	-59*	-13%	-1%	-1%
CN(CC(=O)Nc1ccc(Cl)cc1)C(=O)CCc1c[nH]c2ccccc12	-21%	-13	?	3%	-12%
COC(=O)[C@@]12CCCCN1[C@H](c1ccc(-c3ccccc3)c(OC)c1)[C@H]1C(=O)N(C)C(=O)[C@H]12	13µM*	43	11%	?	7%
COc1ccc(CSc2n[nH]c(C)n2)cc1[N+](=O)[O-]	-25%	0	23%	-20%	16%
CCOc1cccc(CC(=O)Nc2ccc3nc(N4CCCCC4)cc(C)c3c2)c1OCC	?	·	·	21µM*	·
Nc1ncnc2c1ncn2[C@@H]1O[C@H](C(=O)N[C@H]2c3ccccc3C[C@H]2O)[C@@H](O)[C@H]1O	1%	8	13%	-7%	24%
Fc1ccc(C(c2nnnn2C2CCCC2)N2CCN(Cc3ccccc3)CC2)cc1 (stereo not drawn)	?	-54*	1%	18µM*	11%
Cc1cccc(NC(=O)CSc2nc3ccc(NC(=O)COc4ccccc4C)cc3s2)c1	16µM*	·	·	15µM*	·
O=C(/C(Br)=C/Nc1cc(Cl)ccc1Cl)C(F)(F)F	15µM*	0	8%	21µM*	10%
COC(=O)c1sc(-c2ccccc2)cc1NC(=O)Nc1ccccc1Cl	?	·	·	-28%	·
Cc1ccc(N2CCN(Cc3nnc(-c4ccc5c(c4)OCO5)o3)CC2)c(C)c1	23µM*	·	·	?	·
O=C(NCCCN1CCOCC1)C1CCN(S(=O)(=O)c2cccc(C(F)(F)F)c2)CC1	-25%	6	12%	-30%	8%
O=C(Nc1ccc(Cl)c(Cl)c1)C1CCN(C(=O)c2ccco2)CC1	15µM*	-19	-5%	16µM*	-30%
COc1cc2c(c(OC)c1CC=C(C)C)C[C@H](c1ccc(O)cc1O)CO2	?	-18	0%	-25%	-8%
CCOc1ccc(NS(=O)(=O)c2ccc(C(=O)N3CCN(c4ncccn4)CC3)cc2)cc1	8.2µM*	0	-21%	9.2µM*	?
COc1ccc(-c2cc(C(F)(F)F)nc(N)n2)cc1	-1%	-3	10%	13%	5%
CSc1nc(Sc2ccccc2Cl)c2ccccc2n1	?	47	?	?	?
Clc1ccc2nc(C3CCCCC3)c(Cc3ccccc3)n2c1	-28%	28	1%	-7%	0%
COc1ccccc1C(=O)COC(=O)CN1C(=O)C2CC=CCC2C1=O (stereo not drawn)	-4%	11	9%	13%	5%
CCOC(=O)C1(C)CCCN1C(=O)c1cccc2ccccc12 (stereo not drawn)	18µM*	53	8%	12µM*	8%
CNC(=O)c1ccsc1NC(=O)c1ccc(S(=O)(=O)N2CCCc3ccccc32)cc1	21µM*	-18	-14%	21µM*	-3%
O=C(CSc1nnc(-c2ccccn2)o1)Nc1ccccc1Cl	-29%	-2	-4%	-12%	-4%
CC(C)(C)OC(=O)N1CCC(C(=O)Nc2ccc(C(=O)NCCc3ccccc3)cc2)CC1	10µM*	28	-25%	?	-9%
Cc1nn(-c2ccccc2)c2c1cc1c(=O)[nH]c(=O)nc-1n2-c1cccc(Cl)c1	-3%	·	·	9%	·
Cc1ccccc1NC(=O)C(=O)c1cn(C)c2ccccc12	14%	49	20%	-13%	20%
COc1ccc(CN2COc3ccc4c(-c5ccccc5)cc(=O)oc4c3C2)cc1	16µM*	·	·	?	·
CC(C)CCN(CCC(C)C)C(CO)(CO)CO	?	-17	15%	0%	6%
COCCn1c(-c2ccc(Br)cc2)csc1=Nc1cccnc1	18µM*	-78*	-29%	16µM*	-28%
Cc1cccc(Nc2n[nH]c(C)c2[N+](=O)[O-])c1	-28%	-3	-29%	11%	-20%
O=C(CSc1nc2cc(Cl)ccc2s1)N1CCCc2ccccc21	14µM*	-3	3%	?	-5%
